Experimental data from PubChem BioAssay (NCI).
This is part of a sample that, as a whole, favours compounds with a hit. Of some 83,000 tested, about 20% had one in any assay.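 For each line, cells grew in 96-well plates with the test compound present at a single concentration for 48 hours.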 Activity calls are given as the source filed them. How the source made its calls: active means growth percent below 10; inactive means the rest.

Tests used:
Experiment in all cases: NCI-60 one-dose screen, 48 h (100 = growth as untreated, 0 = no growth, -100 = all killed)
Conditions in all cases: 10 µM unless noted
HCT-15 colon = test system: HCT-15 colon
HT29 colon = test system: HT29 colon
SNB-75 CNS = test system: SNB-75 CNS
SNB-19 CNS = test system: SNB-19 CNS
U251 CNS = test system: U251 CNS
PC-3 prostate = test system: PC-3 prostate
SK-MEL-5 melanoma = test system: SK-MEL-5 melanoma
UACC-62 melanoma = test system: UACC-62 melanoma
LOX IMVI melanoma = test system: LOX IMVI melanoma
SK-MEL-28 melanoma = test system: SK-MEL-28 melanoma

Measured: growth

CN(C)CCN1C(=O)c2cccc3c(/C=C/CN4C(=O)c5cccc6cccc(c56)C4=O)ccc(c23)C1=O
active: HCT-15 colon -75.6% | SK-MEL-28 melanoma -56.5%
inactive: HT29 colon 94% | SNB-75 CNS 90.6% | SNB-19 CNS 18.7% | U251 CNS 90.8% | PC-3 prostate 71.7% | SK-MEL-5 melanoma 82.2% | UACC-62 melanoma 98.7% | LOX IMVI melanoma 30.3%

COc1cc(OC)cc(-c2ccc(-c3ccc(C(=N)N)o3)o2)c1
inactive: SNB-75 CNS 87.6% | SNB-19 CNS 51.3% | PC-3 prostate 71.2% | SK-MEL-5 melanoma 76% | SK-MEL-28 melanoma 87.8%
active: HCT-15 colon -6.9% | HT29 colon 8.19% | U251 CNS 8.25% | UACC-62 melanoma -3.63% | LOX IMVI melanoma -64.1%

O=C1c2cccc3cccc(c23)C(=O)N1C/C=C/c1ccc2c3c(cccc13)C(=O)N(CCO)C2=O
inactive: HCT-15 colon 75.3% | HT29 colon 87% | SNB-75 CNS 58.6% | SNB-19 CNS 88% | U251 CNS 71.1% | PC-3 prostate 51.2% | SK-MEL-5 melanoma 89.9% | UACC-62 melanoma 91.4% | LOX IMVI melanoma 87.3% | SK-MEL-28 melanoma 84.9%

Cc1ccc(/C=C/C(=O)c2cccc(OCCCOc3cccc(C(=O)/C=C/c4ccc(C)cc4)c3)c2)cc1
inactive: HCT-15 colon 64.4% | HT29 colon 51.5% | SNB-75 CNS 70.2% | SNB-19 CNS 77.2% | U251 CNS 41% | PC-3 prostate 72.2% | SK-MEL-5 melanoma 90.2% | UACC-62 melanoma 62.9% | LOX IMVI melanoma 25.5% | SK-MEL-28 melanoma 97.7%

CN(CCCNC(=O)CCOCCOCCOCCNC(=O)Cc1ccc2ccc3cccc4ccc1c2c34)CCCNc1cc(-c2ccc3ccccc3c2)nc2ccccc12
active: HCT-15 colon -77.5% | HT29 colon -87.6% | SNB-75 CNS -95.7% | SNB-19 CNS -95.1% | U251 CNS -70.7% | PC-3 prostate -93.6% | SK-MEL-5 melanoma -96% | UACC-62 melanoma -65.9% | LOX IMVI melanoma -43.7% | SK-MEL-28 melanoma -94%

CCN(CC)Cc1cc(Nc2ccnc3cc(Cl)ccc23)ccc1O
inactive: HCT-15 colon 68% | HT29 colon 81.2% | SNB-75 CNS 83.4% | SNB-19 CNS 88.7% | U251 CNS 89.4% | PC-3 prostate 93.2% | SK-MEL-5 melanoma 96.7% | UACC-62 melanoma 92.7% | LOX IMVI melanoma 85.8% | SK-MEL-28 melanoma 94.9%

CCN1C(=O)N(CC)C2C1NC(=S)N2/N=C/c1ccc(OC)cc1 (stereo not given)
active: HT29 colon 8.46%
inactive: HCT-15 colon 33.2% | SNB-75 CNS 15.1% | SNB-19 CNS 52.8% | U251 CNS 40.3% | PC-3 prostate 55.9% | SK-MEL-5 melanoma 43.3% | UACC-62 melanoma 38.5% | LOX IMVI melanoma 49.2% | SK-MEL-28 melanoma 71%

O=C(Nc1ccccc1O)c1ccc(CNC(=O)c2ccsc2Nc2ccnc(C(F)(F)F)c2)cc1
active: U251 CNS 1.39% | SK-MEL-5 melanoma -8.81% | UACC-62 melanoma 9.79%
inactive: HCT-15 colon 28% | HT29 colon 28.7% | SNB-75 CNS 47.8% | SNB-19 CNS 52.3% | PC-3 prostate 14.5% | LOX IMVI melanoma 34.5% | SK-MEL-28 melanoma 51.3%

COC1=C(C)C(=O)N2[C@@H]1[C@H](c1ccccc1)OC21C=CC(=O)C=C1
inactive: SNB-75 CNS 52.7% | SNB-19 CNS 64.9% | U251 CNS 26.2% | SK-MEL-5 melanoma 33%
active: HCT-15 colon -27.3% | HT29 colon -12.6% | PC-3 prostate -5.32% | UACC-62 melanoma -55.2% | LOX IMVI melanoma -61.6% | SK-MEL-28 melanoma -14.4%

N[C@H]1CCC[C@@H]1NCCCCN1C(=O)c2cccc3cc([N+](=O)[O-])cc(c23)C1=O
inactive: HCT-15 colon 63.5% | HT29 colon 14.2% | SNB-75 CNS 46.7% | SNB-19 CNS 46.2% | U251 CNS 42.1% | PC-3 prostate 40.7% | SK-MEL-5 melanoma 70.2% | UACC-62 melanoma 72.2% | LOX IMVI melanoma 22.8% | SK-MEL-28 melanoma 93.6%

O=C(N/N=C/c1cc(Cl)ccc1O)c1ccccc1Nc1ccnc(C(F)(F)F)c1
active: SK-MEL-5 melanoma 2.92% | UACC-62 melanoma -12%
inactive: HCT-15 colon 30.4% | HT29 colon 39.2% | SNB-75 CNS 57.6% | SNB-19 CNS 21% | U251 CNS 16.7% | PC-3 prostate 32.9% | LOX IMVI melanoma 13.2% | SK-MEL-28 melanoma 59.1%

CCn1c(-c2cc3c([nH]c4ccccc43)c(-c3cccc(O)c3)n2)n[nH]c1=S
active: HT29 colon -19.4% | SK-MEL-5 melanoma -1.38%
inactive: HCT-15 colon 50.2% | SNB-75 CNS 22.2% | SNB-19 CNS 62.6% | U251 CNS 23.8% | PC-3 prostate 34.1% | UACC-62 melanoma 43.6% | LOX IMVI melanoma 32.5% | SK-MEL-28 melanoma 53.6%

Cc1ccc(S(=O)(=O)N2CCC(=O)c3ccccc32)cc1
inactive: HCT-15 colon 42.9% | HT29 colon 68.4% | SNB-75 CNS 42.8% | SNB-19 CNS 69.4% | U251 CNS 49.4% | PC-3 prostate 74.8% | SK-MEL-5 melanoma 63.3% | UACC-62 melanoma 67.7% | LOX IMVI melanoma 76.4% | SK-MEL-28 melanoma 80.3%

CN1CCN(C(=O)C(C)(C)c2ccc(C(=O)Nc3cn4cc(-c5ccncc5)ccc4n3)cc2)CC1
active: HCT-15 colon 2.11% | HT29 colon 6.49% | SNB-75 CNS -5.48% | SNB-19 CNS 9.14% | SK-MEL-5 melanoma -98.2% | UACC-62 melanoma -31.3% | LOX IMVI melanoma -19.9% | SK-MEL-28 melanoma 7.28%
inactive: U251 CNS 16% | PC-3 prostate 25.7%

CC(C)(C)n1cc(-c2ccnc(NCCCNS(=O)(=O)c3cccc4ccccc34)c2)c(-c2cccc(F)c2)n1
inactive: HCT-15 colon 44.6% | HT29 colon 27.6% | SNB-75 CNS 67.2% | SNB-19 CNS 86.3% | U251 CNS 65% | PC-3 prostate 55.8% | SK-MEL-5 melanoma 74.5% | UACC-62 melanoma 80.5% | LOX IMVI melanoma 54.7% | SK-MEL-28 melanoma 99.9%

CC(C)=CCNc1ncnc2c1ncn2C1OC(CO)C(O)C1O (stereo not given)
active: HCT-15 colon -49.7% [1 mM] | HT29 colon -5.71% [1 mM] | SNB-75 CNS -32.6% [1 mM] | PC-3 prostate -25.8% [1 mM] | LOX IMVI melanoma -96.7% [1 mM]
inactive: SNB-19 CNS 13.5% [1 mM] | U251 CNS 35.2% [1 mM] | SK-MEL-5 melanoma 49.4% [1 mM] | UACC-62 melanoma 27.5% [1 mM] | SK-MEL-28 melanoma 79.5% [1 mM]

CC1(C)[C@@H](O[C@@H]2OC[C@@H](O[C@@H]3O[C@H](CO)[C@@H](O)[C@H](O)[C@H]3O[C@@H]3OC[C@@H](O)[C@H](O)[C@H]3O)[C@H](O)[C@H]2O[C@@H]2O[C@H](CO)[C@@H](O)[C@H](O)[C@H]2O)CC[C@]2(C)[C@H]3CC[C@]45OC[C@@]6(CC[C@](C)(C=O)C[C@H]64)[C@H](O)C[C@@]5(C)[C@]3(C)CC[C@@H]12
active: HCT-15 colon -46.4% | HT29 colon -85.3% | SNB-75 CNS -78.5% | SNB-19 CNS -68.4% | U251 CNS -89.8% | PC-3 prostate -85.1% | SK-MEL-5 melanoma -27.7% | UACC-62 melanoma -71.8% | LOX IMVI melanoma -73.2% | SK-MEL-28 melanoma -76.4%

O=c1cc(-c2ccccc2)[nH]c2ncc(-c3ccc(F)cc3)n12
inactive: HCT-15 colon 37.7% | HT29 colon 40.6% | SNB-75 CNS 68.3% | SNB-19 CNS 68.3% | U251 CNS 56% | PC-3 prostate 56.7% | SK-MEL-5 melanoma 54.9% | UACC-62 melanoma 36.6% | LOX IMVI melanoma 65.9% | SK-MEL-28 melanoma 73.4%

COc1ccc(-c2n[nH]c(=O)c3nc(NC(=S)Nc4ccc(Oc5ccccc5)cc4)sc23)cc1
inactive: HCT-15 colon 103% | HT29 colon 87.6% | SNB-75 CNS 80.8% | SNB-19 CNS 101% | U251 CNS 83.3% | PC-3 prostate 83.8% | SK-MEL-5 melanoma 99.9% | UACC-62 melanoma 95.2% | LOX IMVI melanoma 104% | SK-MEL-28 melanoma 104%

Cc1c(Cl)cccc1C(=O)Nc1nc2c(s1)CN(C(=O)c1ccc(C(F)(F)F)cc1)CC2
inactive: HCT-15 colon 15% | SNB-19 CNS 34.6% | U251 CNS 17.7% | UACC-62 melanoma 37.6% | LOX IMVI melanoma 20.2% | SK-MEL-28 melanoma 59.1%
active: HT29 colon 1.63% | SNB-75 CNS 6.65% | PC-3 prostate 7.45% | SK-MEL-5 melanoma 8.01%

COc1ccc(Cn2cc(C(=O)N=Nc3c(O)[nH]c4c(C)cccc34)nn2)cc1
inactive: HCT-15 colon 68% | HT29 colon 67.4% | SNB-75 CNS 27.3% | SNB-19 CNS 97.5% | U251 CNS 108% | PC-3 prostate 61.3% | SK-MEL-5 melanoma 93.8% | UACC-62 melanoma 74.1% | LOX IMVI melanoma 75.3% | SK-MEL-28 melanoma 94.9%

CN1CCN(CCOc2ccc(-c3cnc4c(-c5ccc(F)cc5)cnn4c3)cc2)CC1
active: HCT-15 colon -15.8% | HT29 colon 1.11% | LOX IMVI melanoma -78.5%
inactive: SNB-75 CNS 68% | SNB-19 CNS 82% | U251 CNS 38.2% | PC-3 prostate 47.5% | SK-MEL-5 melanoma 61.2% | UACC-62 melanoma 50.7% | SK-MEL-28 melanoma 79.4%

Oc1c(CN2CCC(N3CCCCC3)CC2)cc(Cc2cc(CN3CCC(N4CCCCC4)CC3)c(O)c3ncccc23)c2cccnc12
active: UACC-62 melanoma -18.3% | LOX IMVI melanoma 4.36%
inactive: HCT-15 colon 20.6% | HT29 colon 16% | SNB-75 CNS 54.1% | SNB-19 CNS 36.6% | U251 CNS 24.6% | PC-3 prostate 17.7% | SK-MEL-5 melanoma 34.1% | SK-MEL-28 melanoma 31.5%

O=C(C1CCCCC1)[C@@H]1[C@]2(C(=O)NC3CCCCC32)[C@@H]2CCCN2[C@@]12C(=O)NC1CCC(Cl)CC12 (stereo not given in full)
active: HCT-15 colon -83.4% [100 µM] | HT29 colon -85.2% [100 µM] | SNB-75 CNS -68.8% [100 µM] | SNB-19 CNS -92.5% [100 µM] | U251 CNS -90.6% [100 µM] | PC-3 prostate -87.9% [100 µM] | SK-MEL-5 melanoma -97.1% [100 µM] | UACC-62 melanoma -95.4% [100 µM] | LOX IMVI melanoma -83.4% [100 µM] | SK-MEL-28 melanoma -83% [100 µM]

O=C(NNC(=O)c1ccc(NC(=O)c2ccccn2)cc1)Nc1ccc2ccccc2c1
inactive: HCT-15 colon 105% | HT29 colon 109% | SNB-75 CNS 109% | SNB-19 CNS 91.8% | U251 CNS 101% | PC-3 prostate 107% | SK-MEL-5 melanoma 102% | UACC-62 melanoma 108% | LOX IMVI melanoma 115% | SK-MEL-28 melanoma 110%

Cc1nn(-c2ccccc2)c(N)c1N=C1NC(=O)/C(=C/c2ccc(Br)cc2)S1
inactive: HCT-15 colon 81.5% | HT29 colon 106% | SNB-75 CNS 85.2% | SNB-19 CNS 73.5% | U251 CNS 77.1% | PC-3 prostate 74% | SK-MEL-5 melanoma 99% | UACC-62 melanoma 77.6% | LOX IMVI melanoma 90.4% | SK-MEL-28 melanoma 94.5%
